Where “and” joins values, the source holds several entries; their conditions need not be identical. Equal values may be shown once.

Here are results for 3 compounds from PubChem BioAssay AID651871 (Sanford-Burnham Center for Chemical Genomics, 2012).

The test deals with HL-1. In words: cardiomyocyte survival under oxidative or metabolic stress – cell-based, panel, H9c2 and HL-1, ATP luminescence, set 2, SAR follow-up (AID 651871).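 Also: cells exposed to stressor for 2 h before ATP readout; reference of the scale not given here.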 To be noted: H9c2/HL-1 cardiomyocytes, 2-deoxyglucose stress, with 2-deoxyglucose, run 10, at 79 µM (top of the series).
`CCOC(=O)c1cccc(NC(=O)CNC(=O)c2cc(-c3cc(OC)c(OC)c(OC)c3)nc3ccccc23)c1`: the activity (protection/inhibition) turned out to be 98.6%. `COc1ccc2nc(-c3cc(OC)c(OC)c(OC)c3)cc(C(=O)NCC(=O)Nc3ccc(C(C)=O)cc3)c2c1`: the activity (protection/inhibition) was 56%. On to `COc1ccc2c(c1OC)C(=O)N1c3ccccc3C(=O)N(Cc3cccc(Cl)c3Cl)C21` (stereo not drawn), for which the activity (protection/inhibition) was 36.7% and -11.3%.
